Screening data (PubChem BioAssay)
Tau fibril FP = inhibitors of human tau fibril formation; P10636; K18 P301L tau heparin fibrillization, Alexa594 FP, 6 h; Potency, µM (top dose mostly 57.7 µM), without a hit: top-dose activity, negative = inhibition, hits mostly inhibitors; hit rate 0.39% among 280,000; also: nearly all actives have a fitted effect of over 55% in size
Target sequence (P10636 561-689 P618L limits assumed): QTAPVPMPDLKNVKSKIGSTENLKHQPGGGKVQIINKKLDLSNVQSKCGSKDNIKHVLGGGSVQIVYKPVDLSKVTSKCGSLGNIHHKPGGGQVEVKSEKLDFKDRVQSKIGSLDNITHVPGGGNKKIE
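Steps: dispense K18 P301L tau (15 uM plus 0.24 uM Alexa 594 tracer, final) in pH 7 sodium acetate; add compound; add heparin (20 uM final); incubate 6 hr, 37 C; add ThT (30 uM final); after 1 hr ambient, read FP.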
TexasRed fluor = counter-screen for TRb-SRC2 inhibitors: fluorescence interference; Potency, µM (top dose mostly 106 µM), for inactives: at the top dose fluorescence change, negative = quenching; hit rate 0.29% among 280,000; TRb/SRC2 Texas Red total fluorescence interference; AID 1479; active = well fitted curve in either direction with a large enough effect; inconclusive = small, poorly fitted or top-dose-only effect
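Human TRβ ligand-binding domain (0.6 uM) and Texas Red SRC2 peptide (20 nM) in Tris buffer with 1 uM T3 and 5% DMSO were incubated with pinned compound for 5 hr at ambient temperature. Total fluorescence was computed as S + 2P (555/632 nm).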
TRb-SRC2 inh = inhibitors of human thyroid hormone receptor beta-SRC2 interaction. P10828. hit rate 0.065% among 280,000. TRbeta-SRC2 peptide binding, fluorescence polarization; receptor liganded with 1 µM T3. Potency, µM (series often up to 106 µM), inactives show top-dose activity change, negative = inhibition, most hits filed as inhibitors. AID 1469;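 also: plate controls were bound peptide for no effect and peptide without receptor for full effect; nearly all actives have a fitted effect of over 50% in size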
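Polarization signal, normalized between peptide-alone and full complex controls, measured compound effects on T3-liganded human TRb LBD (0.6 uM) binding 20 nM Texas Red SRC2 peptide after 5 hr.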
Tau ThT inhib = blocks human tau fibril formation measured by thioflavin T; Potency, µM (top dose mostly 57.4 µM), for inactives: top-dose activity, negative = inhibition, usual class: inhibitors; AID 1460; hit rate 2.1% among 270,000; recombinant tau K18 P301L, heparin-induced fibrillization, ThT fluorescence; also: nearly all actives have a fitted effect of over 55% in size
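Using a mix of unlabeled (15 uM) and Alexa 594-labeled (0.24 uM) tau K18 P301L, heparin-triggered fibrillization over 6 hr at 37 C was scored by ThT fluorescence.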
Tau fluor cs = counter-screen for tau fibril formation inhibitors; tau K18 P301L (four-repeat tau fragment) Alexa594 fluorescence, heparin fibrillization; Potency, µM (series often up to 57.7 µM), for inactives: at the highest dose activity change, negative = decrease; hit rate 0.93% among 280,000; also: nearly all actives have a fitted effect of over 55% in size
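Human K18 P301L tau (15 uM unlabeled plus 0.24 uM Alexa 594-labeled, final) in 100 mM sodium acetate pH 7 was mixed with compound and 20 uM heparin and incubated 6 hr at 37 C.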
Active calls of the source: *; ? = inconclusive; / = no result shown; [ ] = remark or other dose. Compounds with a hit are over-represented: about 3.1% of the library has one in this group of screens. Unless noted, calls follow the shape of the dose curve; as a rule, active = well fitted curve in the direction sought with a large enough effect; inconclusive = small, poorly fitted or top-dose-only effect, or another doubt; inactive = no such curve, though single readings can be large; an effect the other way counts as inactive or inconclusive. Unless noted, % is scaled to controls: 0 for no effect and ±100 for the full control effect; potency is read from the fitted curve at half-maximal effect.

SMILES	Tau fibril FP	TexasRed fluor	TRb-SRC2 inh	Tau ThT inhib	Tau fluor cs
CCOc1ccc(C(=O)/C=C/Nc2ccc(S(=O)(=O)Nc3onc(C)c3C)cc2)cc1	6%	-2%	5%	4%	6%
C=CCNc1nc2c3ccccc3n(C(C)=O)c2s1	?	0%	-3%	28µM*	?
CCOc1cccc2cc(-c3nc4sc5c(c4c(=O)[nH]3)CCC(C)C5)c(=O)oc12 (stereo not given)	0%	7%	-12%	-17%	-10%
O=C1CC(c2ccco2)CC(O)=C1C=Nc1cc(Cl)ccc1O (stereo not given)	-3%	-21%	1%	?	-28%
CCN1C(=O)/C(=C\c2ccc(-c3ccc([N+](=O)[O-])cc3OC)o2)SC1=Nc1cccc(C(=O)O)c1	-17%	3%	-2%	14µM*	?
CCC(CNc1cc(OC)cc2cccnc12)NC1CCCCC1 (stereo not given)	1%	5%	?	?	-25%
NS(=O)(=O)c1ccc(N/N=C/c2ccccc2C(=O)O)c([N+](=O)[O-])c1	9%	-13%	6%	?	-6%
Cc1cc(O)c2ccccc2c1O	/	-6%	1%	/	/
O=c1cc(-c2ccccc2)[nH]c2[nH]n(-c3ccccc3)c(=O)c12	?	-4%	-3%	20µM*	-22%
O=C(Nc1ccc(Cl)c(Cl)c1)Nc1nnc(CC2=CCCCC2)s1	8.9µM*	-1%	2%	11%	?
N=C1CCC(=N)c2c1c(O)c1ccccc1c2O	25µM*	45µM*[fluorescent]	32µM*	13µM*	?
O=C(Nc1cc(Cl)ccc1Cl)c1cc(S(=O)(=O)NCCc2ccccc2)ccc1F	-11%	0%	-2%	2%	-26%
O=C(CSc1ncnc2c(-c3ccc(Cl)cc3)nsc12)c1ccccc1	?	3%	-4%	18µM*	?
Cc1cc2nnc(SCC(=O)Nc3ccc(F)c(Cl)c3)n2c2ccccc12	-6%	-2%	10%	-2%	0%
COc1cccc(CNCCSc2nnnn2C)c1OCc1ccc(Cl)cc1	-4%	2%	-1%	-11%	-17%
CCOC(=O)N1CCC2(CC1)C(C#N)=C(N)Oc1c2c(C)nn1-c1cccc(Cl)c1	-12%	-1%	1%	22µM*	?
CCC1C(=O)CC2CCN3C(=O)CCC1C23 (stereo not given)	/	-1%	4%	/	/
Cc1cc(C)c2c(=O)n(CC(=O)Nc3ccc(Cl)cc3)sc2n1	?	-7%	-2%	/	-27%
Cc1noc(NS(=O)(=O)c2ccc(NC(=O)Nc3ccc(Cl)c(Cl)c3)cc2)c1C	?	-11%	-7%	?	11µM*[quencher]
O=C(c1ccc(Cl)c([N+](=O)[O-])c1)N(Cc1ccccc1)C1CCS(=O)(=O)C1 (stereo not given)	4%	1%	2%	-1%	-4%
N#CC(C#N)=C1C=CC=CN1/C(=C\c1ccco1)C(=O)c1ccc(-c2ccccc2)cc1	?	4%	4%	16µM*	-29%
COc1ccc(/C=C2/SC(=O)N(CCC(=O)Nc3ccc(C)cc3)C2=O)cc1OC	-9%	1%	-10%	?	-2%
O=C(NCC(c1cccnc1)N1CCc2ccccc2C1)C(=O)Nc1ccccc1F (stereo not given)	?	2%	-4%	?	-20%
Cc1cc(C)c2c(=O)n(CC(=O)NCCCN3CCN(c4ccccc4F)CC3)sc2n1	?	-3%	-20%	14µM*	-24%
CN(C)c1ccc(/C=N\NC(=O)c2cccc3cc[nH]c23)cc1	0%	-6%	6%	10µM*	?
C=CC[n+]1c(-c2ccc(C)cc2)csc1Nc1c(C)n(C)n(-c2ccccc2)c1=O	7%	0%	-3%	-3%	1%
CCOc1ccccc1NC(=O)C1CCN(S(=O)(=O)c2ccc3[nH]c(=O)ccc3c2)CC1	?	-27%	-2%	2%	1%
COC(=O)C1=C(C(=O)OC)[C@@H]2N(Cc3ccccc3)c3ccccc3[C@@]23C[C@@H](C(=O)OC)N(C(=O)c2ccco2)C3=N1	2%[11.6 µM]	0%[11.2 µM]	7%[11.2 µM]	10%[11.5 µM]	6%[11.6 µM]
CCOc1ccc(C2NC(=O)C(C#N)=C(S)N2c2ccc(C)cc2)cc1OC (stereo not given)	?	-4%	3%	32µM*	-24%
COc1ccc(-c2cc(-c3ccccc3O)[nH]n2)cc1	8%	-6%	-7%	-18%	-5%
